# Gal4-VP16 FLuc = VP16 counterscreen qHTS for inhibitors of ROR gamma transcriptional activity; AID 2546, 2010; Drosophila S2 Gal4-VP16 UAS-luciferase, luminescence, 20 h; Potency, µM (doses to about 53.6 µM), for the others: top-dose activity, negative = inhibition, actives largely listed as inhibitors; 3.5% of 310,000 active;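 further: Gal4-VP16 expression switched on by copper sulfate through the metallothionein promoter; potency means the concentration at half of the fitted maximal effect; nearly all actives have a fitted effect of over 50% in size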
# ELG1 DNA repair = qHTS screen for small molecules that inhibit ELG1-dependent DNA repair in human embryonic kidney (HEK293T) cells expressing luciferase-tagged ELG1 | HEK293T ELG1-luciferase reporter, luminescence, 16 h; DNA damage induced by 5-fluorouridine | Potency, µM (doses to about 46.1 µM), for the others: top-dose activity change, negative = inhibition, most hits filed as inhibitors | 2.3% of 330,000 active | AID 504467, 2011; further: potency means the concentration at half of the fitted maximal effect; nearly all actives have a fitted effect of over 55% in size
#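 Overnight (16 hr) co-exposure of 2,000 cells/well to 5-fluorouridine and compound at 37 °C preceded detection. Luciferase was quantified via ONE-Glo luminescence; loss of signal denotes inhibition.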
# TDP1 cell CPT = qHTS for Inhibitors of human tyrosyl-DNA phosphodiesterase 1 (TDP1): qHTS in cells in presence of CPT; chicken DT40 Tdp1-/-;hTDP1 cells + 20 nM CPT, ATP luminescence, 48 h; Potency, µM (doses to about 46.2 µM), for inactives: at the highest dose activity change, negative = growth inhibition, actives largely listed as inhibitors; 12% of 420,000 active; further: potency means the concentration at half of the fitted maximal effect; nearly all actives have a fitted effect of over 55% in size
#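 Cell growth measured by CellTiter-Glo luminescence after a minimum 48 h, 37 C compound exposure with 20 nM CPT in Tdp1-knockout DT40 cells stably expressing hTDP1, seeded 400/well; qHTS titration format.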
# RORg inh = qHTS for inhibitors of ROR gamma transcriptional activity | Nuclear receptor ROR-gamma (Mus musculus), P51450 | Drosophila S2 Gal4-RORgamma UAS-luciferase reporter, 20 h | Potency, µM (series often up to 53.6 µM), without a hit: at the highest dose activity change, negative = inhibition, most hits filed as inhibitors | 5.4% of 310,000 active | AID 2551, 2010; further: potency means the concentration at half of the fitted maximal effect; nearly all actives have a fitted effect of over 60% in size
# Target sequence (P51450 whole entry, looked up, the tested form may be a part): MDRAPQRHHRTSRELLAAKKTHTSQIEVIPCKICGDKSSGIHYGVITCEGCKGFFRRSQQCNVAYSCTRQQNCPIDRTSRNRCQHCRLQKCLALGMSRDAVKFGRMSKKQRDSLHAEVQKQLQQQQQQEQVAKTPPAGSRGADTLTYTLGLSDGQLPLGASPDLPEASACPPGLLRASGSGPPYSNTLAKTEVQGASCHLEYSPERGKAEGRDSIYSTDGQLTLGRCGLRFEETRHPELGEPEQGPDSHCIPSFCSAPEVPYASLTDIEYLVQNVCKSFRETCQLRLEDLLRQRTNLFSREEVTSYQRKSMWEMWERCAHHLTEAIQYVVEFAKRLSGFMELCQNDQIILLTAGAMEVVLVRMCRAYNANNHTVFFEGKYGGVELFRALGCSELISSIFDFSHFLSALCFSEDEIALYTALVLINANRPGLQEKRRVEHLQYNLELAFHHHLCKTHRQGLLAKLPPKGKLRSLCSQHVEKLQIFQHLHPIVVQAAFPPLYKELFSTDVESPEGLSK
#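 Drosophila Schneider cells stably carrying a metallothionein-driven Gal4 DBD–ROR gamma fusion and a UAS-Photinus luciferase reporter were exposed to compound for 1 hr, then induced with copper sulfate (700 uM final) for 20 hr at ambient temperature before luminescence reading.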
# DT40 TDP1 no CPT = qHTS for Inhibitors of human tyrosyl-DNA phosphodiesterase 1 (TDP1): qHTS in cells in absence of CPT; Potency, µM (doses to about 46.2 µM), inactives show top-dose activity change, negative = growth inhibition, hits mostly inhibitors; AID 686978, 2013; 15% of 420,000 active; DT40 Tdp1-/- hTDP1 cells, no CPT, ATP luminescence, 48 h; further: potency means the concentration at half of the fitted maximal effect; nearly all actives have a fitted effect of over 55% in size
#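 Stably hTDP1-transfected Tdp1-null chicken DT40 cells were treated with library compounds minus camptothecin and grown for at least 48 hr at 37 °C, after which cellular ATP was quantified by luminescence.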
# IL1B secr inh = qHTS for Inhibitors of Inflammasome Signaling: IL-1-beta AlphaLISA Primary Screen. 4.7% of 360,000 active. activity change, % at 57.5 µM. AID 743279, 2014. THP-1 LPS/ATP IL-1B secretion, AlphaLISA, 16 h; hits give low values; in the data active means activity change below about -50%; inconclusive means mostly about -30% to -49%
#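 Secreted IL-1B measured by AlphaLISA bead assay after 16 h compound exposure of THP-1 cells; compounds (final up to 57.5 uM) added 1 h before LPS (250 ng/mL) and ATP (1.25 mM) stimulation; lower signal means less secretion.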
# * = called active by the depositor; ? = inconclusive; . = not tested or not shown; [ ] = remark or other dose. Most compounds without a hit are left out; they make up all but 21% or so of the library. Unless noted, the call rests on the fitted dose curve; in most records, active means well fitted curve in the direction sought with a large enough effect; inconclusive means small, poorly fitted or top-dose-only effect, or another doubt; inactive means no such curve, though single readings can be large; an effect the other way counts as inactive or inconclusive. On the % scale 0 is the no-effect control and ±100 the full control effect.
SMILES,Gal4-VP16 FLuc,ELG1 DNA repair,TDP1 cell CPT,RORg inh,DT40 TDP1 no CPT,IL1B secr inh
O=C(c1ccco1)N1CCN(c2ccc([N+](=O)[O-])cc2Cl)CC1,4.0%,?,?,-13.4%,?,-5.2
COc1ccc(C(=O)N2CCC3(CCCN(Cc4nccs4)C3)CC2)cc1,6.4%,.,?,23.0%,?,.
O=C(NC1CCCC1)c1cccc2c1C(=O)c1ccc(/C=C/c3ccccc3)cc1S2(=O)=O,.,?,?,.,18.4µM*,33.4
COc1ccccc1CN1CC[C@@]2(CCCN(C(=O)c3c(C)noc3C)C2)C1,-4.3%,.,-4.4%,-6.0%,-17.4%,.
COc1ccc(/C=N/Nc2ccc([N+](=O)[O-])cc2)cc1O,6.8%,?,?,?,?,-65.6*
COCc1c(C#N)c(NCCc2ccccc2)nc(C)c1[N+](=O)[O-],5.2%,?,?,-7.9%,?,26.8
Cc1ccc(S(=O)(=O)Nc2cccc(C(=O)NCc3ccc(S(N)(=O)=O)cc3)c2)cc1,-12.4%,-21.2%,?,?,-10.3%,6.8
COC(=O)C1=C(C)NC(=O)NC1c1cn(-c2ccccc2)nc1-c1ccc(OC)c(Cl)c1 (stereo not drawn),.,.,?,.,20.6µM*,.
COc1ccccc1CNCC(=O)Nc1cc(S(=O)(=O)N2CCCCCC2)ccc1Cl,10.7%,23.1µM*,?,?,?,-8.5
CCC(c1nnnn1C(C)(C)CC)N(CCN1CCOCC1)Cc1cc2cc(C)ccc2[nH]c1=O (stereo not drawn),-1.2%,-3.2%,?,2.1%,?,0.0
O=C(c1ccc(F)cc1)c1cc2ccc(O)cc2oc1=O,-3.4%,?,?,-11.2%,-24.3%,-11.6
COCCN(C(=O)c1ccc2c(c1)C(=O)N(c1ccccc1Cl)C2=O)c1c(N)n(CC(C)C)c(=O)[nH]c1=O,.,.,-4.4%,.,28.6%,7.9
COc1ccc(C(O)c2nc(-c3ccc(N(C)C)cc3)cs2)cc1 (stereo not drawn),.,.,?,.,18.4µM*,-7.2
C[N+]1(Cc2ccccc2)CCC(C(=O)OCC2CCCC2)CC1 (stereo not drawn),.,.,?,.,20.6µM*,.
COc1ccc(CCN=C(NS(=O)(=O)c2ccc(Cl)cc2)c2ccccc2)cc1,2.5%,-25.6%,?,4.8%,?,-66.3*
COc1ccc(CN2C(=O)CSCC2(C)C(=O)Nc2c(C)cccc2C)cc1 (stereo not drawn),.,.,-4.7%,.,-27.8%,12.0
Cc1ccc(NC(=O)/C(C#N)=C/c2ccccc2Cl)cc1C,.,.,25.9µM*,.,25.9µM*,.
CCOC(=O)c1ccccc1NS(=O)(=O)c1ccc(C)cc1,?,?,?,-13.1%,?,-7.8
O=C(O)C1C=CCC(C(=O)O)C1 (stereo not drawn),.,.,11.9%,.,16.2%,-12.6
COc1cccc(OCC(Cn2c(C)nc3ccccc32)OC(C)=O)c1 (stereo not drawn),-4.9%[10 µM],?,?,-5.9%,8.2µM*,-1.9
COc1ccc(CCN(C(=O)C(F)(F)F)C(C(=O)NC2CCCCC2)c2cccs2)cc1 (stereo not drawn),-20.4%,-9.7%,7.31µM*,11.1%,4.61µM*,-7.8
CCOC(=O)CSc1nc2sc(C)c(C)c2c(=O)n1N,-0.9%,5.8%,-4.2%,10.8%,?,50.7
CC(C)(C)CC(C)(C)NCC(O)COc1c(F)cc(Br)cc1F (stereo not drawn),-15.5%,-17.9%,?,-32.2%,23.1µM*,?
